Among all 360,000 compounds or so, about 1,700 (0.47%) were called active. Inconclusive results (about 2%) are left out. The call rests on the fitted dose curve; in most records, active means well fitted inhibition curve with a large enough effect; inconclusive means small, poorly fitted or top-dose-only effect; inactive means no such curve, though single readings can be large or run the other way. This excerpt belongs to a sample that is enriched for actives.
Target: Bifunctional 3'-5' exonuclease/ATP-dependent helicase WRN (Homo sapiens) (UniProt Q14191)
Assay: qHTS for Inhibitors of WRN Helicase; further: nearly all actives have a fitted effect of over 55% in size
Details: WRN helicase unwinding, fluorescent forked duplex, kinetic; series mostly up to 114 µM; activity change, negative = inhibition: at the top concentration
Outline: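 Screening of the MLSMR collection measured strand separation of a quenched forked DNA duplex (100 nM) by 20 nM WRN with 2 mM ATP, all final. Compounds were preincubated with enzyme 15 min at room temperature.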
On the % scale 0 is the no-effect control and ±100 the full control effect; potency means the concentration at half of the fitted maximal effect.

Chain of Bifunctional 3'-5' exonuclease/ATP-dependent helicase WRN (Homo sapiens) (Q14191 whole entry, looked up): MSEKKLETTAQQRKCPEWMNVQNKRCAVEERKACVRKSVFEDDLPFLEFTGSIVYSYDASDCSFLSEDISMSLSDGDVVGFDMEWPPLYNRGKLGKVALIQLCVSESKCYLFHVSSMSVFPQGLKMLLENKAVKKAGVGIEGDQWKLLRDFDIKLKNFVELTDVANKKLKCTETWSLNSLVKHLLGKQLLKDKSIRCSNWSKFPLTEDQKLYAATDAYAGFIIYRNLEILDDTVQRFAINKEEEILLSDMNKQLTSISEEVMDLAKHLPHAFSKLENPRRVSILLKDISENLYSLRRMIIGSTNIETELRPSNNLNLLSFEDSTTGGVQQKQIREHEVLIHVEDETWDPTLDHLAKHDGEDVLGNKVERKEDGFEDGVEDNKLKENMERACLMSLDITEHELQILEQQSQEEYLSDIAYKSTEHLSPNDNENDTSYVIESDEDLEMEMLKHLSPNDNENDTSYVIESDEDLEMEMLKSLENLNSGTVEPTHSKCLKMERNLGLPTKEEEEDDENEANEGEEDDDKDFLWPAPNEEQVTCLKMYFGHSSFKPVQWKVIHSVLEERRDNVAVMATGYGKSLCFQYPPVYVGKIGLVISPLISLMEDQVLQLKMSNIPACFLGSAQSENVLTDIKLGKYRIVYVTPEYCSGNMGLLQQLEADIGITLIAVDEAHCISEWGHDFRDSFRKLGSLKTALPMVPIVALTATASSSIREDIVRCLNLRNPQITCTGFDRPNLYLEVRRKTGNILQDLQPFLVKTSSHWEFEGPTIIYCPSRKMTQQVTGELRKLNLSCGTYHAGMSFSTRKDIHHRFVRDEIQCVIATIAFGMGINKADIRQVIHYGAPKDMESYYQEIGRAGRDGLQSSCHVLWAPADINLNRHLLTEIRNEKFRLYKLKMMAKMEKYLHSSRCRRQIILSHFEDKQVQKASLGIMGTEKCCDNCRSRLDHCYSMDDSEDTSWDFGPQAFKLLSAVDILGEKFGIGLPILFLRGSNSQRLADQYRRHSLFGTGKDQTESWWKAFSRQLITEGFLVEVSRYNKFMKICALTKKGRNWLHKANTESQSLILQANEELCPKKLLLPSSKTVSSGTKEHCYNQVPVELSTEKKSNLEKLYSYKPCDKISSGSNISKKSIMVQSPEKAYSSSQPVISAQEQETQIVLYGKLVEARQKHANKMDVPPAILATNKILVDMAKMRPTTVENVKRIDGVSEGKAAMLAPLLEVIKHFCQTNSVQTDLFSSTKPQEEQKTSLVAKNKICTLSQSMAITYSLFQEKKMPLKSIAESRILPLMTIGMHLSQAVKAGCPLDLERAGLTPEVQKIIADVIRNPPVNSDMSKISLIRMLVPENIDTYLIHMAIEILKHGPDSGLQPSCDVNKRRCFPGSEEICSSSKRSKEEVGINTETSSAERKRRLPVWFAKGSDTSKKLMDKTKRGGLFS

Row | SMILES | activity change, negative = inhibition | Potency
1 | C#CCN1C(=O)C(O)(CC(=O)c2cc(OC)ccc2OC)c2ccccc21 (stereo unspecified) | -7.71% (inactive) | –
2 | CC(=O)Nc1ccc(Nc2c([N+](=O)[O-])cc(S(C)(=O)=O)cc2[N+](=O)[O-])cc1 | -3.38% (inactive) | –
3 | O=C(Nc1ccccc1C(=O)NCCCn1ccnc1)c1ccc(Cl)cc1Cl | -10.2% (inactive) | –
4 | CC(=O)Nc1cccc(-c2cc3nc(NCc4cccnc4)n(C)c(=O)c3s2)c1 | 2.19% (inactive) | –
5 | O=C(NC1CCCCC1)C(c1cc2ccccc2o1)n1c(=O)c(-c2ccco2)nc2ccccc21 (stereo unspecified) | -13.1% (inactive) | –
6 | O=C(CC[C@H]1O[C@@H](n2ccc(=O)[nH]c2=O)[C@H](O)[C@@H]1O)N[C@H](Cc1ccccc1)C(=O)NCCCN1CCCC1=O | -15% (inactive) | –
7 | CC(C)(C)c1cc[n+](-c2[nH]c(=O)sc2/C=N/N=C(\[O-])c2ccccc2)cc1 | -3.25% (inactive) | –
8 | CCc1noc(C)c1C(=O)Oc1ccc(N(C)S(=O)(=O)c2ccc(C)c(C)c2)cc1 | 3.71% (inactive) | –
9 | Cc1cccc(C)c1-n1nnnc1C1(C)CCC(=O)N1CCOc1ccccc1 (stereo unspecified) | -5.38% (inactive) | –
10 | Nc1nc2ncccn2c1-c1ccccc1 | -10.4% (inactive) | –
11 | c1ccc(Cc2c(-c3ccco3)nc3c4ccccc4ccn23)cc1 | -14.6% (inactive) | –
12 | Cc1cc(C)c2c(=O)[nH]c(SCC(=O)Nc3ccc(Br)cc3)nc2n1 | -11.3% (inactive) | –
13 | COc1cc(OC)cc(C2=Cc3ccccc3C(CC(=O)c3ccco3)N2c2ccc(-c3cnc(OC)nc3)cc2)c1 (stereo unspecified) | -4.91% (inactive) | –
14 | CCCCN(C(=O)C(CCSC)N1C(=O)c2ccccc2C1=O)c1c(N)n(CCC)c(=O)[nH]c1=O (stereo unspecified) | 5.06% (inactive) | –
15 | O=C(Nc1ccccc1Cl)c1ccccc1S(=O)(=O)c1ccccc1[N+](=O)[O-] | -2.06% (inactive) | –
16 | COC(=O)c1ccc(NCc2cc(O)ccc2O)cc1 | – | 79.4 µM (active)
17 | CCOc1ccc(CCN2C(=O)C(=O)N([C@@H](CC(C)C)CN3CCC[C@H]3CN3C(=O)C(=O)NC[C@@H]3Cc3ccccc3)C[C@@H]2CC(C)C)cc1 | -0.85% (inactive) | –
18 | CCCC1(C(=O)OC)NC(c2ccco2)C2C(=O)N(C)C(=O)C21 (stereo unspecified) | 7.98% (inactive) | –
19 | O=C(CCCN1C(=O)c2cccc3cccc(c23)C1=O)N1CCN(Cc2ccc3c(c2)OCO3)CC1 | 4.65% (inactive) | –
20 | CN(C)c1ccc(CSc2ccccc2)cc1 | -2.78% (inactive) | –
21 | CCC1(c2ccccc2)NC(=O)N(CC(=O)Nc2ccccc2C(=O)NC2CCCC2)C1=O (stereo unspecified) | -7.05% (inactive) | –
22 | COc1ccc(OC)c(/C=N/NC(=O)c2ccc[n+](CC(=O)c3ccccc3)c2)c1 | -1.88% (inactive) | –
23 | COc1c(O)cc2oc(-c3ccc(O)c(O)c3)cc(=O)c2c1O | – | 25.1 µM (active)

Row | SMILES | activity change, negative = inhibition | Potency
24 | COC(=O)[C@@]12C[C@@H](CC(=O)NCc3cccc(C(F)(F)F)c3)C(=O)N(Cc3ccco3)C1=CCC(C)(C)C2 | -8.06% (inactive) | –
25 | COc1ccc(CN2CCC(C)(Oc3cccc(F)c3)C2)c2ccccc12 (stereo unspecified) | 18.3% (inactive) | –
26 | COc1ccc2c(c1)c(=Cc1ccc(N(C)C)cc1)c1cc(-c3ccccc3)[n+](C)n12 | – | 28.2 µM (active)
27 | Nn1c(SCC(=O)Nc2nccs2)nnc1-c1ccco1 | -5.77% (inactive) | –
28 | CSc1c(SCc2ccccc2)cnn(Cc2ccccc2)c1=O | -22.2% [at 57.1 µM] (inactive) | –
29 | COCCN(Cc1cc2cc3c(cc2nc1Cl)OCO3)C(=O)c1cccc(C)c1 | 6.25% (inactive) | –
30 | CC(=O)NC(c1ccccc1)c1nc(-c2cccc(C(C)C)c2)cs1 (stereo unspecified) | -6.85% (inactive) | –
31 | C[N+](C)(CCCCCC[N+](C)(C)CCCN1C(=O)c2cccc3cccc(c23)C1=O)CCCN1C(=O)c2cccc3cccc(c23)C1=O | – | 44.7 µM (active)
32 | O=C1C=CC(=O)N1c1ccc(N2CCCCC2)cc1 | – | 39.8 µM (active)
33 | CCOc1cnc(C(=O)NNC(=O)c2ccccc2Br)o1 | -11.3% (inactive) | –
34 | CC(=O)Nc1ccc(Nc2c3ccccc3nc3ccccc23)cc1 | – | 25.1 µM (active)
35 | O=C(c1ccccc1)c1ccc(OC(=O)N2CCCC2)cc1 | 1.88% (inactive) | –
36 | Cc1ccc(C2(c3ccc(C)cc3)NC(=O)N(Cc3c(C)noc3C)C2=O)cc1 | -0.858% (inactive) | –
37 | O=C(Nc1ccccc1Cl)/C(Cl)=C(\Cl)S(=O)c1ccccc1 (stereo unspecified) | – | 2.51 µM (active)
38 | C[C@H]1CN([C@@H](C)CO)C(=O)c2cc(-c3ccccc3F)cnc2O[C@H]1CN(C)C(=O)C1CCOCC1 | 2.75% (inactive) | –
39 | Cc1ccc(S(=O)(=O)N(c2cccc(C)c2)C2CCS(=O)(=O)C2)cc1 (stereo unspecified) | 5.52% (inactive) | –
40 | O=C1Nc2ccccc2NC(c2ccc3c(c2)OCO3)=C1N(Cc1ccc(F)cc1)C(=O)c1ccco1 | -3.23% (inactive) | –
41 | Cc1ccc2nc(-c3ccncc3)cc(C(=O)Nc3ccc(OC(F)F)cc3)c2c1 | – | 44.7 µM (active)
42 | O=C(NCc1nnc(SCC(=O)N2CCCc3ccccc32)o1)c1ccccc1F | -16.5% (inactive) | –
43 | C=CCN(N=Nc1cccc([N+](=O)[O-])c1)c1cccc([N+](=O)[O-])c1 | -5.96% (inactive) | –
44 | COc1ccc(C(C[N+](=O)[O-])n2nc(C)cc2C)cc1 (stereo unspecified) | – | 39.8 µM (active)
45 | O=C(COC(=O)CCCN1C(=O)c2cccc3cccc(c23)C1=O)NC1CCS(=O)(=O)C1 (stereo unspecified) | 7.47% (inactive) | –
46 | COc1cccc(-c2nnc(NC(=O)c3ccc(S(=O)(=O)N(CC(C)C)CC(C)C)cc3)o2)c1 | -8.88% [at 57.1 µM] (inactive) | –

Row | SMILES | activity change, negative = inhibition | Potency
47 | COc1ccc(/C=C2/C(=O)N(c3ccccc3)N=C2C)c(OC)c1 | -30.6% [at 11.6 µM] (inactive) | –
48 | COc1cc(/C=N/NC(=O)c2cccnc2)ccc1OC(=O)c1cccc(Br)c1 | -19.9% (inactive) | –
49 | O=C(c1ccc(Cl)c(S(=O)(=O)N2CCCCCC2)c1)N1CCN(c2ccc(O)cc2)CC1 | 1.3% (inactive) | –
50 | O=c1ccc2c(-c3ccccc3S(=O)(=O)O)c3ccc(O)c(O)c3oc-2c1O | – | 0.212 µM (active)
51 | O=C(COc1ccccc1Cl)Nn1cnnc1 | 1.03% (inactive) | –
52 | CCCNC(=O)C1(C)CCCN(Cc2cccc(C(F)(F)F)c2)C1 (stereo unspecified) | 1.01% (inactive) | –
53 | CCCCC(NS(=O)(=O)c1ccc(C)cc1)C(=O)Oc1ccc2c3c(c(=O)oc2c1)CCC3 (stereo unspecified) | 3.21% (inactive) | –
54 | COc1cc(OC)c(NC(=O)C2CCCN2C(=O)OCc2ccccc2)cc1Cl (stereo unspecified) | -0.432% [at 57.1 µM] (inactive) | –
55 | COc1ccc([C@H]2CC(=O)C[C@@H](CCn3cc(CC4CCCC4)nn3)O2)cc1 | 1.6% (inactive) | –
56 | CC(=O)CSc1nc(CCc2ccccc2)c(C#N)c(=O)[nH]1 | -3.59% [at 57.1 µM] (inactive) | –
57 | COCCN1C(=O)c2oc3c(C)cc(C)cc3c(=O)c2C1c1cccc(O)c1 (stereo unspecified) | -6.21% (inactive) | –
58 | O=C1CSC(=S)N1/N=C/c1ccc(O)c([N+](=O)[O-])c1 | – | 79.4 µM (active)
59 | CCCCn1c(N)c(N(CCOC)C(=O)c2sc3ccccc3c2Cl)c(=O)[nH]c1=O | -13.4% (inactive) | –
60 | N#Cc1ccc(-c2nc3c(Cl)cc(C(F)(F)F)cn3c2Cc2ccccc2C(F)(F)F)cc1 | 0.352% (inactive) | –
61 | Cc1ccc(CCNC(=O)CN2C(=O)CSc3ccc(S(=O)(=O)N4CCOCC4)cc32)cc1 | 3.55% (inactive) | –
62 | Cc1c(CCC(=O)O)c(=O)oc2c(C)c(OCc3ccccc3Cl)ccc12 | -22.9% [at 11.6 µM] (inactive) | –
63 | c1ccc(-n2cccc2)c(N2CCCCC2)c1 | 5.84% (inactive) | –
64 | COc1ccc(CS(=O)/C(Cl)=C(/Cl)C(=O)Nc2ccc(OC)nc2)cc1 (stereo unspecified) | – | 17.8 µM (active)
65 | C[C@H](NC(=O)c1nc[nH]c1C(=O)N[C@@H](C)C(=O)OC(C)(C)C)C(=O)OC(C)(C)C | -3.84% (inactive) | –
66 | CCCCN1C(=O)/C(=C(/C#N)C(N)=O)c2ccccc21 | 23.5% (inactive) | –
67 | C/C=C(/C)C(=O)Nc1cccc(C2=NOC3(C2)C[C@@H](C(N)=O)N(C(=O)C2(C)CC2)C3)c1 (stereo partly specified) | -2.56% (inactive) | –
68 | COc1ccc(NCc2nnc(SCc3ccccc3)n2-c2ccc(OC)cc2)cc1 | -8.11% (inactive) | –
69 | COc1ccc(C(CNC(=O)COc2ccc([N+](=O)[O-])cc2)N2CCCCC2)cc1 (stereo unspecified) | -1.35% (inactive) | –

Row | SMILES | activity change, negative = inhibition | Potency
70 | O=C(Nc1nnc(SCc2ccccc2Cl)s1)c1cccc([N+](=O)[O-])c1 | -22% (inactive) | –
71 | COC(=O)CCCCC1=CCC2C(=O)C=C(O)C2C1 (stereo unspecified) | – | 50.1 µM (active)
72 | O=C(CN1C(=O)c2cccc3cccc(c23)C1=O)N1CCCCC1 | 7.87% (inactive) | –
73 | COc1ccc(NC(=O)COc2ccc(C(=O)OCC(=O)N(C)C3CCS(=O)(=O)C3)cc2OC)cc1 (stereo unspecified) | -1.43% (inactive) | –
74 | Cc1ccnc(-n2sc3ccccc3c2=O)n1 | – | 31.6 µM (active)
75 | Cc1cc(C)c(S(=O)(=O)N2C=CC(C(F)(F)F)=NCC2)c(C)c1 | 0.503% (inactive) | –
76 | CCOC(=O)c1c(NC(=O)CSc2nnc(CN3CCOCC3)n2C)sc2c1CCCC2 | -0.021% (inactive) | –
77 | CC(=O)c1ccc(NC(=O)C(C)N(C)CC(=O)Nc2ccccc2Cl)cc1 (stereo unspecified) | -0.858% (inactive) | –
78 | O=C(c1cc(C2CCCCN2S(=O)(=O)c2ccccc2)on1)N1CCOCC1 (stereo unspecified) | -1.79% (inactive) | –
79 | CCc1cc(C(c2ccccc2OC)N2CCOCC2)c(NC(=O)c2ccccc2)s1 (stereo unspecified) | -6.56% (inactive) | –
80 | CCCCOCCCNC(=O)C[C@@H]1C[C@@]2(C(=O)OCC)CCCC=C2N(CCC2=CCCCC2)C1=O | -5.97% (inactive) | –
81 | COc1ccc(Cl)cc1NC(=O)CCS(=O)(=O)c1ccc(Br)cc1 | – | 44.7 µM (active)
82 | CCCC(NCC(=O)Nc1ccccc1C(=O)NC1CC1)c1ccccc1 (stereo unspecified) | 0.331% (inactive) | –
83 | O=C(CCS(=O)(=O)c1ccc(Br)cc1)NCCc1ccc(Cl)cc1 | -8.96% [at 11.6 µM] (inactive) | –
84 | CN(C(=O)COC(=O)Cc1ccccc1[N+](=O)[O-])C1CCS(=O)(=O)C1 (stereo unspecified) | -0.143% (inactive) | –
85 | CC(C)c1ccc2c(c1)c(SC(C)(C)C)c(CC(C)(C)C(=O)O)n2Cc1ccc(Cl)cc1 | – | 50.1 µM (active)
86 | CCOC(=O)[C@]12CCCC=C1N(CCC1=CCCCC1)C(=O)[C@H](CC(=O)NCCCCc1ccccc1)C2 | -1.56% (inactive) | –
87 | C/C=C\C=C\C(=O)N1CC2(CC(c3cccc(NC(=O)/C(C)=C\C)c3)=NO2)C[C@H]1C(N)=O (stereo partly specified) | -13.3% [at 11.6 µM] (inactive) | –
88 | CCC(CC)NC(=O)CSc1nnc(-c2c[nH]c3ccccc23)o1 | 7.97% (inactive) | –
89 | Cc1[nH]c2ccccc2c1C(=O)c1cc([C@H](NC(=O)OC(C)(C)C)C(C)C)sc1N | -13.8% (inactive) | –
90 | CSc1nc(-c2ccco2)nn1C(=O)c1ccccc1Cl | 1.96% (inactive) | –
91 | CS/C(=C\[N+](=O)[O-])Nc1ccc(C)cc1 | -4.16% (inactive) | –
